This is an account of results in publication PMC11006913.

Common to all, as to assay: PBM; 200 nM protein, PBS
Holding throughout (conditions): dsDNA, one strand shown

Assay [1] has as its target SHOX (Homo sapiens, UniProt O15266 103-189).
For assay [2], the target named is HOXA4 (Homo sapiens, UniProt Q00056 201-287, W262R).
Assay [3] addresses HOXA4 (Homo sapiens, UniProt Q00056 201-287, R217L).
The target in assay [4] is SHOX (Homo sapiens, UniProt O15266 103-189, R173C).
The target of assay [5] is HOXA4 (Homo sapiens, UniProt Q00056 201-287).
Sequence of HOXA4 (Homo sapiens, UniProt Q00056 201-287) (Q00056 201-287): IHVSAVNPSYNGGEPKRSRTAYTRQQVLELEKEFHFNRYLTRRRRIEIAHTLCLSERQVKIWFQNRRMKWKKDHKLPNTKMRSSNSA
Assay [6] concerns the target HOXA4 (Homo sapiens, UniProt Q00056 201-287, W262F).
Assay [7] concerns the target T1, SIX6 (Homo sapiens, UniProt O95475 114-200, L167I).
T1 sequence: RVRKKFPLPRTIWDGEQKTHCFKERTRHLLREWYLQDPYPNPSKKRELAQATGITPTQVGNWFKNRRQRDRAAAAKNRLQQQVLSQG

For assay [8], the target named is T2, SIX6 (Homo sapiens, UniProt O95475 114-200, L143V).
T2 sequence: T1 sequence with L30V, I54L

In assay [9] the target is T3, SIX6 (Homo sapiens, UniProt O95475 114-200, H141N).
T3 sequence: T1 sequence with H28N, I54L

Assay [10] concerns the target T4, SIX6 (Homo sapiens, UniProt O95475 114-200, T165P).
T4 sequence: T1 sequence with T52P, I54L

Assay [11] concerns the target T5, SIX6 (Homo sapiens, UniProt O95475 114-200, L167M).
T5 sequence: T1 sequence with I54M

Assay [12] concerns the target T6, SIX6 (Homo sapiens, UniProt O95475 114-200, L143M).
T6 sequence: T1 sequence with L30M, I54L

Assay [13] concerns the target T7, SIX6 (Homo sapiens, UniProt O95475 114-200, L143I).
T7 sequence: T1 sequence with L30I, I54L

For assay [14], the target named is T8, SIX6 (Homo sapiens, UniProt O95475 114-200, T165G).
T8 sequence: T1 sequence with T52G, I54L

For assay [15], the target named is T9, SIX6 (Homo sapiens, UniProt O95475 114-200, T139Q).
T9 sequence: T1 sequence with T26Q, I54L

In assay [16] the target is T10, SIX6 (Homo sapiens, UniProt O95475 114-200, T165A).
T10 sequence: T1 sequence with T52A, I54L

In assay [17] the target is T11, SIX6 (Homo sapiens, UniProt O95475 114-200, L167V).
T11 sequence: T1 sequence with I54V

In assay [18] the target is T12, SIX6 (Homo sapiens, UniProt O95475 114-200).
T12 sequence: T1 sequence with I54L

Assay [19] addresses T13, SIX6 (Homo sapiens, UniProt O95475 114-200, T165I).
T13 sequence: T1 sequence with T52I, I54L

The target of assay [20] is T14, VENTX (Homo sapiens, UniProt O95231 78-163, R121Q).
T14 sequence: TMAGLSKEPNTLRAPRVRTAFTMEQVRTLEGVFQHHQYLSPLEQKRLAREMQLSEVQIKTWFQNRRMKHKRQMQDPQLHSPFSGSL

Assay [21] concerns the target HOXC9 (Homo sapiens, UniProt P31274 178-260, K195R).
The target in assay [22] is T15, VENTX (Homo sapiens, UniProt O95231 78-163).
T15 sequence: T14 sequence with Q44R

Assay [23] has as its target T16, VENTX (Homo sapiens, UniProt O95231 78-163, Y115F).
T16 sequence: T14 sequence with Y38F, Q44R

The target in assay [24] is HOXC9 (Homo sapiens, UniProt P31274 178-260).
Sequence of HOXC9 (Homo sapiens, UniProt P31274 178-260) (P31274 178-260): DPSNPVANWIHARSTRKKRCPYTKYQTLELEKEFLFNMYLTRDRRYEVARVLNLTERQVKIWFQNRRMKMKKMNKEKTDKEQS
For assay [25], the target named is HOXC9 (Homo sapiens, UniProt P31274 178-260, R193K).
Sequence of HOXC9 (Homo sapiens, UniProt P31274 178-260, R193K) (P31274 178-260 R193K): as the sequence (P31274 178-260) above, with R16K counted along it
For assay [26], the target named is HOXC9 (Homo sapiens, UniProt P31274 178-260, R222W).
Sequence of HOXC9 (Homo sapiens, UniProt P31274 178-260, R222W) (P31274 178-260 R222W): as the sequence (P31274 178-260) above, with R45W counted along it
Assay [27] concerns the target CRX (Homo sapiens, UniProt O43186 26-111).
Assay [28] has as its target HOXA7 (Homo sapiens, UniProt P31268 116-202).
Assay [29] deals with CRX (Homo sapiens, UniProt O43186 26-111, E42D).
Sequence of CRX (Homo sapiens, UniProt O43186 26-111, E42D) (O43186 26-111 E42D): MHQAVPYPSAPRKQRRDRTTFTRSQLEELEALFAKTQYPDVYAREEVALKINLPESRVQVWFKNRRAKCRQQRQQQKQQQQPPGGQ
The target in assay [30] is MSX2 (Homo sapiens, UniProt P35548 130-214, R199I).
Sequence of MSX2 (Homo sapiens, UniProt P35548 130-214, R199I) (P35548 130-214 R199I): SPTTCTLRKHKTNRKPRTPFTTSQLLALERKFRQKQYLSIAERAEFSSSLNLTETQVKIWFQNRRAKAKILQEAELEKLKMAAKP
In assay [31] the target is MSX2 (Homo sapiens, UniProt P35548 130-214).
Sequence of MSX2 (Homo sapiens, UniProt P35548 130-214) (P35548 130-214): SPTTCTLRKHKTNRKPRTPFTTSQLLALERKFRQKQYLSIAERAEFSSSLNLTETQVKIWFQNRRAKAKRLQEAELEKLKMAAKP
For assay [32], the target named is MSX2 (Homo sapiens, UniProt P35548 130-214, F161Y).
Sequence of MSX2 (Homo sapiens, UniProt P35548 130-214, F161Y) (P35548 130-214 F161Y): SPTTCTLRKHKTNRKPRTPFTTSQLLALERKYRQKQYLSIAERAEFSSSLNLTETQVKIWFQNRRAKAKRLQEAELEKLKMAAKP
Assay [33] has as its target HOXA7 (Homo sapiens, UniProt P31268 116-202, W177C).
In assay [34] the target is NKX3-2 (Homo sapiens, UniProt P78367 192-278, P234S).
Sequence of NKX3-2 (Homo sapiens, UniProt P78367 192-278, P234S) (P78367 192-278 P234S): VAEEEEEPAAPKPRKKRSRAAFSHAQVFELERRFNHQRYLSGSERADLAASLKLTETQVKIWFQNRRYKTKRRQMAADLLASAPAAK
Assay [35] addresses CRX (Homo sapiens, UniProt O43186 26-111, R41L).
The target of assay [36] is NKX3-2 (Homo sapiens, UniProt P78367 192-278).
Sequence of NKX3-2 (Homo sapiens, UniProt P78367 192-278) (P78367 192-278): as the sequence (P78367 192-278 P234S) above, with S43P counted along it
In assay [37] the target is HOXC10 (Homo sapiens, UniProt Q9NYD6 254-340).
Sequence of HOXC10 (Homo sapiens, UniProt Q9NYD6 254-340) (Q9NYD6 254-340): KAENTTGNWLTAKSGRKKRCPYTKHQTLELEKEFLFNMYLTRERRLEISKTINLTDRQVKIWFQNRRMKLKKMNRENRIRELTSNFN
For assay [38], the target named is HOXD13 (Homo sapiens, UniProt P35453 263-343, T313R).
Sequence of HOXD13 (Homo sapiens, UniProt P35453 263-343, T313R) (P35453 263-343 T313R): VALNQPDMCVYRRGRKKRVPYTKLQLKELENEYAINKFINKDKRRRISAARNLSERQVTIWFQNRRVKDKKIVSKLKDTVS
Assay [39] deals with HOXD13 (Homo sapiens, UniProt P35453 263-343).
Sequence of HOXD13 (Homo sapiens, UniProt P35453 263-343) (P35453 263-343): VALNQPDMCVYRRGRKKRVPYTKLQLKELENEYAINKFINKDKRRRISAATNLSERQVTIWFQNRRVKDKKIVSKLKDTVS
The target in assay [40] is HOXC10 (Homo sapiens, UniProt Q9NYD6 254-340, K271E).
Sequence of HOXC10 (Homo sapiens, UniProt Q9NYD6 254-340, K271E) (Q9NYD6 254-340 K271E): as the sequence (Q9NYD6 254-340) above, with K18E counted along it
The target of assay [41] is HOXD13 (Homo sapiens, UniProt P35453 263-343, T313A).
Sequence of HOXD13 (Homo sapiens, UniProt P35453 263-343, T313A) (P35453 263-343 T313A): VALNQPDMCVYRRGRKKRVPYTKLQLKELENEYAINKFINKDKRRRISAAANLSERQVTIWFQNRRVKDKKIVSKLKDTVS

Changes are numbered by the printed parent chain.

Sequence of SHOX (Homo sapiens, UniProt O15266 103-189) (O15266 103-189): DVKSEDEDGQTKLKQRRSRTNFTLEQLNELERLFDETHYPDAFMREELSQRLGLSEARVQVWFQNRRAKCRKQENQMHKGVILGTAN
Sequence of SHOX (Homo sapiens, UniProt O15266 103-189, R173C) (O15266 103-189 R173C): as the sequence (O15266 103-189) above, with R71C counted along it
Sequence of HOXC9 (Homo sapiens, UniProt P31274 178-260, K195R) (P31274 178-260 K195R): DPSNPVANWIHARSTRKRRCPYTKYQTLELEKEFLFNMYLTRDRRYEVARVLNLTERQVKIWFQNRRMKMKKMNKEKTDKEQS
Sequence of HOXA4 (Homo sapiens, UniProt Q00056 201-287, R217L) (Q00056 201-287 R217L): as the sequence (Q00056 201-287) above, with R17L counted along it
Sequence of CRX (Homo sapiens, UniProt O43186 26-111) (O43186 26-111): as the sequence (O43186 26-111 E42D) above, with D17E counted along it
Sequence of HOXA4 (Homo sapiens, UniProt Q00056 201-287, W262R) (Q00056 201-287 W262R): as the sequence (Q00056 201-287) above, with W62R counted along it
Sequence of HOXA4 (Homo sapiens, UniProt Q00056 201-287, W262F) (Q00056 201-287 W262F): as the sequence (Q00056 201-287) above, with W62F counted along it
Sequence of HOXA7 (Homo sapiens, UniProt P31268 116-202) (P31268 116-202): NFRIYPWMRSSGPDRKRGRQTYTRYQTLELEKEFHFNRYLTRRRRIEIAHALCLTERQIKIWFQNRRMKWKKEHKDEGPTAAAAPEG
Sequence of CRX (Homo sapiens, UniProt O43186 26-111, R41L) (O43186 26-111 R41L): as the sequence (O43186 26-111 E42D) above, with R16L, D17E counted along it
Sequence of HOXA7 (Homo sapiens, UniProt P31268 116-202, W177C) (P31268 116-202 W177C): as the sequence (P31268 116-202) above, with W62C counted along it

Consider CGAGCGCC, for which the binding signal in the assay with SHOX [1] is 7.01 upbm affinity estimate (log intensity, higher = more binding, comparable within an allelic series); with HOXA4 [2] it was 9.78 upbm affinity estimate (log intensity, higher = more binding, comparable within an allelic series); with HOXA4 [3] it was 9.82 upbm affinity estimate (log intensity, higher = more binding, comparable within an allelic series); with SHOX [4], 7.09 upbm affinity estimate (log intensity, higher = more binding, comparable within an allelic series); with HOXA4 [5], 9.8 upbm affinity estimate (log intensity, higher = more binding, comparable within an allelic series); with HOXA4 [6], 9.91 upbm affinity estimate (log intensity, higher = more binding, comparable within an allelic series).

Turning to CCGGCCAC, the binding signal with SHOX [1] was 7.3 upbm affinity estimate (log intensity, higher = more binding, comparable within an allelic series); with SIX6 [7] it was 8.84 upbm affinity estimate (log intensity, higher = more binding, comparable within an allelic series); in the assay with SIX6 [8] it was 8.77 upbm affinity estimate (log intensity, higher = more binding, comparable within an allelic series); with SIX6 [9], 8.85 upbm affinity estimate (log intensity, higher = more binding, comparable within an allelic series); with SIX6 [10] it was 8.87 upbm affinity estimate (log intensity, higher = more binding, comparable within an allelic series); with SIX6 [11], 8.86 upbm affinity estimate (log intensity, higher = more binding, comparable within an allelic series). The binding signal in the assay with SIX6 [12] was 8.73 upbm affinity estimate (log intensity, higher = more binding, comparable within an allelic series); in the assay with SIX6 [13], 8.81 upbm affinity estimate (log intensity, higher = more binding, comparable within an allelic series); in the assay with SIX6 [14], 8.89 upbm affinity estimate (log intensity, higher = more binding, comparable within an allelic series); with SIX6 [15], 8.81 upbm affinity estimate (log intensity, higher = more binding, comparable within an allelic series); with SIX6 [16], 8.81 upbm affinity estimate (log intensity, higher = more binding, comparable within an allelic series); in the assay with SHOX [4], 7.14 upbm affinity estimate (log intensity, higher = more binding, comparable within an allelic series). Further, the binding signal in the assay with SIX6 [17] was 8.82 upbm affinity estimate (log intensity, higher = more binding, comparable within an allelic series); with SIX6 [18] it was 8.74 upbm affinity estimate (log intensity, higher = more binding, comparable within an allelic series); with SIX6 [19], 8.83 upbm affinity estimate (log intensity, higher = more binding, comparable within an allelic series).

With CGTGAGAG, the binding signal in the assay with SHOX [1] was 7.22 upbm affinity estimate (log intensity, higher = more binding, comparable within an allelic series); with VENTX [20], 8.23 upbm affinity estimate (log intensity, higher = more binding, comparable within an allelic series); with HOXC9 [21], 9.74 upbm affinity estimate (log intensity, higher = more binding, comparable within an allelic series); with VENTX [22], 8.19 upbm affinity estimate (log intensity, higher = more binding, comparable within an allelic series); in the assay with VENTX [23] it was 8.23 upbm affinity estimate (log intensity, higher = more binding, comparable within an allelic series); with HOXC9 [24] it was 9.82 upbm affinity estimate (log intensity, higher = more binding, comparable within an allelic series). The binding signal with SHOX [4] was 7.25 upbm affinity estimate (log intensity, higher = more binding, comparable within an allelic series); with HOXC9 [25], 9.77 upbm affinity estimate (log intensity, higher = more binding, comparable within an allelic series); with HOXC9 [26], 9.81 upbm affinity estimate (log intensity, higher = more binding, comparable within an allelic series).

For the sequence GCCTCGCC, the binding signal with SHOX [1] is 7.06 upbm affinity estimate (log intensity, higher = more binding, comparable within an allelic series); in the assay with CRX [27], 8.26 upbm affinity estimate (log intensity, higher = more binding, comparable within an allelic series); in the assay with HOXA7 [28] it was 8.38 upbm affinity estimate (log intensity, higher = more binding, comparable within an allelic series); with CRX [29] it was 8.29 upbm affinity estimate (log intensity, higher = more binding, comparable within an allelic series); with MSX2 [30], 9.34 upbm affinity estimate (log intensity, higher = more binding, comparable within an allelic series); with SHOX [4], 7.02 upbm affinity estimate (log intensity, higher = more binding, comparable within an allelic series). Also, the binding signal was 9.36 upbm affinity estimate (log intensity, higher = more binding, comparable within an allelic series) with MSX2 [31]; 9.46 upbm affinity estimate (log intensity, higher = more binding, comparable within an allelic series) with MSX2 [32]; 8.26 upbm affinity estimate (log intensity, higher = more binding, comparable within an allelic series) with HOXA7 [33]; 10.6 upbm affinity estimate (log intensity, higher = more binding, comparable within an allelic series) with NKX3-2 [34]; 8.24 upbm affinity estimate (log intensity, higher = more binding, comparable within an allelic series) with CRX [35]; 10.4 upbm affinity estimate (log intensity, higher = more binding, comparable within an allelic series) with NKX3-2 [36].

On to CCCTTCGA, for which the binding signal with SHOX [1] was 6.95 upbm affinity estimate (log intensity, higher = more binding, comparable within an allelic series); in the assay with HOXC10 [37], 10 upbm affinity estimate (log intensity, higher = more binding, comparable within an allelic series); in the assay with HOXD13 [38], 9.49 upbm affinity estimate (log intensity, higher = more binding, comparable within an allelic series); with SHOX [4] it was 7.13 upbm affinity estimate (log intensity, higher = more binding, comparable within an allelic series); with HOXD13 [39], 9.43 upbm affinity estimate (log intensity, higher = more binding, comparable within an allelic series); with HOXC10 [40], 10.1 upbm affinity estimate (log intensity, higher = more binding, comparable within an allelic series). Moreover, the binding signal with HOXD13 [41] is 9.48 upbm affinity estimate (log intensity, higher = more binding, comparable within an allelic series).
